Experimental data taken from PubChem BioAssay (NCATS).
Records with an inconclusive call do not appear. Activity calls are given as the source filed them. The call rests on the fitted dose curve; in most records, active means well fitted curve in the direction sought with a large enough effect; inconclusive means small, poorly fitted or top-dose-only effect, or another doubt; inactive means no such curve, though single readings can be large; an effect the other way counts as inactive or inconclusive.

Columns and labels:
[1] = qHTS to identify inhibitors of the type 1 interferon - major histocompatibility complex class I in skeletal muscle: primary screen against the NCATS Pharmaceutical Collection (AID 1347407); conditions: human skeletal muscle cells, IFN-b-induced MHC-I HiBiT luminescence, 24 h; series mostly up to 45.9 µM;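 further: luminescence of HiBiT knocked into endogenous HLA-B as interferon-induced MHC class I level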; further: potency means the concentration at half of the fitted maximal effect
In short: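 HLA-B HiBiT myoblasts, dexamethasone-free growth medium + 4 ng/ml IFN-b; compounds pinned 1 h after seeding, […] from 46 uM; 24 h, 37 C, 5% CO2; lytic HiBiT detection, 10 min RT, luminescence.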

[2] = qHTS for inhibitors of adenylyl cyclases using a fission yeast platform: a pilot screen against the NCATS LOPAC library (AID 1347410); conditions: S. pombe CHP2027, fbp1-GFP fluorescence, 18 h, yeast expressing mammalian AC9 and human GNAS; series mostly up to 57.5 µM
In short: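 Read-out: fbp1-GFP fluorescence by laser scanning cytometry (488 nm laser), a gain of signal when AC/cAMP-PKA signalling is inhibited. Strain CHP2027 expressing AC9, GNAS and PDE4D2; compounds at up to 57 µM; 18 h, 30C.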

[3] = target: Protein phosphatase 1D (Homo sapiens) (UniProt O15297); experiment: RapidFire Mass Spectrometry qHTS Assay for Modulators of WT P53-Induced Phosphatase 1 (WIP1) (AID 1347424); conditions: WIP1 dephosphorylation of phosphopeptide, RapidFire MS; series mostly up to 63 µM;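 further: amount of dephosphorylated VEPPL-S-QETFS peptide product formed by WIP1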
In short: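 WIP1 (10 nM final) was preincubated 1 h at room temperature with compounds in Tris-HCl pH 7.5, 30 mM MgCl2, TCEP, EGTA, BSA; 2 uM VEPPL-pS-QETFS phosphopeptide was added for 5 min, quenched with formic acid, and dephosphorylated product quantified by RapidFire MS.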

[4] = target: Protein phosphatase 1D (Homo sapiens) (UniProt O15297); experiment: Rhodamine-PBP qHTS Assay for Modulators of WT P53-Induced Phosphatase 1 (WIP1) (AID 1347425); conditions: recombinant WIP1, Rhodamine-PBP phosphate fluorescence, real-time; series mostly up to 57.5 µM
In short: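 The read-out is the change in Rhodamine-PBP fluorescence (f1 - f0, ex 525/em 598 nm) as Pi is released, read each minute for 11 min. Final reaction: 5 nM WIP1, 10 uM phosphopeptide VEPPL-pS-QETFS, 10 uM Rh-PBP, 50 mM Tris-HCl pH 7.5, 30 mM MgCl2. Compound was preincubated with enzyme for 1 hour at room temperature.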

[5] = Validation qHTS assay for inhibitors of Activation Induced Cytidine Deaminase (AID): UDG Counterscreen signal (AID 1347427); conditions: biochemical UDG counterscreen, fluorescence signal; series mostly up to 115 µM
In short: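 Counterscreen read of UDG activity (2 U/mL, 4/3x) in the FRET deamination format with AID (1 uM, 4/3x), DJC20/DJC23 substrates (250 nM, 4x), 4 h at room temperature. NaOH stop, fluorescence at 560 ex/665 em.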

[6] = qHTS to identify inhibitors of the type 1 interferon - major histocompatibility complex class I in skeletal muscle: primary screen against the NCATS Mechanism Interrogation Plate v5.0 (MIPE) Libary (AID 1347411); conditions: iHSKM cells + IFN-b, HiBiT-tagged MHC-I luminescence, 24 h; series mostly up to 45.8 µM; further: nearly all actives have a fitted effect of over 65% in size; further: potency means the concentration at half of the fitted maximal effect
In short: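 Immortalized human myoblasts (C25cl48) with HiBit knocked into endogenous HLA-B*08:01 were stimulated with 4 ng/ml IFN-beta and given compounds in 11-point 1:3 titration from 46 uM. After 24 h at 37 C, lytic HiBiT luminescence was read.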

Measured: Potency

Sequence of Protein phosphatase 1D (Homo sapiens) (O15297 whole entry, looked up): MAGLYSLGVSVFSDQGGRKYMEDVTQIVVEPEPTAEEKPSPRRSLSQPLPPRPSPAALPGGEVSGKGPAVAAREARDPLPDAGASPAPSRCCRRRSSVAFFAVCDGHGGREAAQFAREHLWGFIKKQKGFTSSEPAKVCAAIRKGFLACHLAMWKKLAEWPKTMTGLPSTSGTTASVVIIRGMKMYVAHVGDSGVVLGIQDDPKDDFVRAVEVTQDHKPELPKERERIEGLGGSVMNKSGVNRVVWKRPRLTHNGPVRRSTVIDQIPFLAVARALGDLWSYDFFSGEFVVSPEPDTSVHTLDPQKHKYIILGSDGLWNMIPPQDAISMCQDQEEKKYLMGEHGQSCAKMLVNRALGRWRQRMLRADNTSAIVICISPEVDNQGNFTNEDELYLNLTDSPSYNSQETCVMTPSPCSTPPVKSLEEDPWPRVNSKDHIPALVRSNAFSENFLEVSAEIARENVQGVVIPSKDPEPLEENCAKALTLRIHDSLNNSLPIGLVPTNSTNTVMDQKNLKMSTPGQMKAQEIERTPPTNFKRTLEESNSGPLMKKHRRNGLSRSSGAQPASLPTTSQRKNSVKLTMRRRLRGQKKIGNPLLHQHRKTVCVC

COC(=O)Nc1nc2ccc(C(=O)c3cccs3)cc2[nH]1
inactive: [1] | [2] | [3] | [4] | [5]

COc1ccccc1OCC(O)CN1CCN(CC(=O)Nc2c(C)cccc2C)CC1 (stereo unspecified)
inactive: [1] | [2] | [6] | [3] | [4] | [5]

Nc1nnc(-c2cccc(Cl)c2Cl)c(N)n1
inactive: [1] | [6] | [3] | [4]

CN1C(C(=O)Nc2ccccn2)=C(O)c2ccccc2S1(=O)=O
inactive: [1] | [2] | [6] | [3] | [4] | [5]

Cc1ccccc1N1C(=O)c2cc(S(N)(=O)=O)c(Cl)cc2NC1C (stereo unspecified)
inactive: [1] | [6] | [3] | [4] | [5]

O=C(C1CCCCC1)N1CC(=O)N2CCc3ccccc3C2C1 (stereo unspecified)
inactive: [3] | [4]

COc1ccc2c(c1)c(CC(=O)O)c(C)n2C(=O)c1ccc(Cl)cc1
inactive: [5]

NCCS(=O)(=O)O
inactive: [1] | [6] | [3] | [4] | [5]

C[C@](N)(Cc1ccc(O)c(O)c1)C(=O)O
inactive: [1] | [6] | [5]

O=c1c(-c2ccc(O)cc2)coc2cc(O)cc(O)c12
inactive: [2] | [3] | [4] | [5]
active: [6] 9.51 µM

Cc1cn([C@H]2C[C@H](N=[N+]=[N-])[C@@H](CO)O2)c(=O)[nH]c1=O
inactive: [3] | [4]

O=C(Nc1ccc([N+](=O)[O-])cc1Cl)c1cc(Cl)ccc1O
inactive: [1] | [6] | [3] | [4] | [5]

Clc1ccc2nsnc2c1NC1=NCCN1
inactive: [1] | [6] | [3] | [4] | [5]

O=C1Cc2cc(CCN3CCN(c4nsc5ccccc45)CC3)c(Cl)cc2N1
inactive: [1] | [3] | [4] | [5]

CN1C2CCC1CC(OC(=O)C(CO)c1ccccc1)C2 (stereo unspecified)
inactive: [2]

CN(CCOc1ccc(NS(C)(=O)=O)cc1)CCc1ccc(NS(C)(=O)=O)cc1
inactive: [3] | [4]

Clc1ccc2c(c1)C(N1CCNCC1)=Nc1ccccc1O2
inactive: [1] | [3] | [4] | [5]

CN1CCN(CCCN2c3ccccc3Sc3ccc(Cl)cc32)CC1
inactive: [1] | [3] | [4] | [5]

CC(C)C(=O)Nc1ccc([N+](=O)[O-])c(C(F)(F)F)c1
inactive: [2] | [6] | [3] | [4] | [5]

CN(C)C(=N)N=C(N)N
inactive: [1] | [3] | [4]

CN(C)C(=O)C(CCN1CCC(O)(c2ccc(Cl)cc2)CC1)(c1ccccc1)c1ccccc1
inactive: [1] | [3] | [4] | [5]

COc1cc2nc(N3CCN(C(=O)c4ccco4)CC3)nc(N)c2cc1OC
inactive: [2] | [3] | [4]

CCC1(c2ccccc2)C(=O)NCNC1=O
inactive: [3] | [4]

Fc1ccc([C@@H]2CCNC[C@H]2COc2ccc3c(c2)OCO3)cc1
inactive: [1] | [3] | [4] | [5]

CC[C@@]1(O)C(=O)OCc2c1cc1n(c2=O)Cc2cc3c(CN(C)C)c(O)ccc3nc2-1
active: [1] 10.5 µM
inactive: [3] | [4]

CCCCc1oc2ccccc2c1C(=O)c1cc(I)c(OCCN(CC)CC)c(I)c1
inactive: [1] | [3] | [4] | [5]

CC1(C)O[C@H]2CC(=O)OC[C@]23[C@H]2CC[C@@]4(C)[C@H](c5ccoc5)OC(=O)[C@H]5O[C@]54[C@]2(C)C(=O)C[C@@H]13
inactive: [1] | [3] | [4]

Clc1ccccc1C(c1ccccc1)(c1ccccc1)n1ccnc1
inactive: [2] | [3] | [4] | [5]

COc1ccc(C2CNC(=O)C2)cc1OC1CCCC1 (stereo unspecified)
inactive: [1] | [6] | [3] | [4] | [5]

O=C1N(c2ccccc2)c2ccccc2C1(Cc1ccncc1)Cc1ccncc1
inactive: [1] | [6] | [3] | [4] | [5]

Cn1c(=O)c2[nH]cnc2n(C)c1=O
inactive: [3] | [4]

CC(C)Cc1ccc(C(C)C(=O)O)cc1 (stereo unspecified)
inactive: [3] | [4]

NS(=O)(=O)c1cc2c(cc1Cl)NCNS2(=O)=O
inactive: [1] | [6] | [3] | [4] | [5]

O=C(c1ccc(OCCN2CCCCC2)cc1)c1c(-c2ccc(O)cc2)sc2cc(O)ccc12
inactive: [1] | [6] | [3] | [4] | [5]

COc1ccc(CCN(C)CCCC(C#N)(c2ccc(OC)c(OC)c2)C(C)C)cc1OC (stereo unspecified)
inactive: [2] | [3] | [4]

CS(=O)(=O)CCNCc1ccc(-c2ccc3ncnc(Nc4ccc(OCc5cccc(F)c5)c(Cl)c4)c3c2)o1
active: [6] 33 µM
inactive: [3] | [4]

Cn1c(=O)c2c(ncn2C)n(C)c1=O
inactive: [3] | [4] | [5]

O=c1c(O)c(-c2ccc(O)c(O)c2)oc2cc(O)cc(O)c12
inactive: [1] | [6] | [3] | [5]

CC(COc1ccccc1)N(CCCl)Cc1ccccc1 (stereo unspecified)
inactive: [1] | [6] | [3] | [4] | [5]
